Reference: the supplement of paper PMC10849652
Of roughly 7,900 targets only a part is listed; those with a hit were picked by preference. About 0.6% of all pairs of compound and target were hits. A number with no mark means an inactive call.

Experiments:
Assay in all cases: log2 fold change, soluble protein after heating vs DMSO (PISA); higher = thermal stabilisation; K562 cells, 10 uM, 30 min; active = over 0.2 and 3.5 SD of the protein, either way, in both replicates (recomputed)
IRAK-1-4 Inhibitor I = compound: C1COCCN1CCN2C3=CC=CC=C3N=C2NC(=O)C4=CC(=CC=C4)[N+](=O)[O-] [IRAK-1-4 Inhibitor I]
In short: (§1)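 K562 cells at 2×10^6 cells/mL were given 10 μM compound for 30 min. Aliquots then went through 3 min of heating across 48°C-58°C, were pooled, and were extracted in PBS with 0.5% NP-40 at 4°C, and the supernatant after 21,000xg for 90 min was quantified by TMTpro 16plex LC-MS/MS with channel sums equalised. Thermal stability relative to control samples, from duplicates, is given as log2 fold change.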

ibrutinib = compound: C=CC(=O)N1CCC[C@@H](n2nc(-c3ccc(Oc4ccccc4)cc3)c3c(N)ncnc32)C1 [ibrutinib]
In short: as §1

[1] = compound: CC(=O)c1cnc2ccc(-c3cc(Cl)c(O)c(Cl)c3)nc2c1N[C@H]1CC[C@H](CN(C)C)CC1
In short: as §1

ralimetinib = compound: CC(C)(C)Cn1c(N)nc2ccc(-c3[nH]c(C(C)(C)C)nc3-c3ccc(F)cc3)nc21 [ralimetinib]
In short: as §1

[2] = compound: CC(C)(O)CC(=O)NCCn1ccc2ncnc(Nc3ccc(Oc4cccc(C(F)(F)F)c4)c(Cl)c3)c21
In short: as §1

[3] = compound: CC(C)C1=C2N=C(C=C(N2N=C1)NCC3=CC=CC=C3)NCCCCCCN
In short: as §1

[4] = compound: CC(C)C[C@@H](C=O)NC(=O)[C@H](CC(C)C)NC(=O)[C@H](CC(C)C)NC(=O)OCc1ccccc1
In short: as §1

pinometostat = compound: CC(C)N(C[C@H]1O[C@@H](n2cnc3c(N)ncnc32)[C@H](O)[C@@H]1O)[C@H]1C[C@@H](CCc2nc3cc(C(C)(C)C)ccc3[nH]2)C1 [pinometostat]
In short: as §1

[5] = compound: CC1=C(C(CC(=O)N1)C2=CC=C(C=C2)C(F)(F)F)C(=O)NC3=C(C=C4C(=C3)C=NN4)F
In short: as §1

[6] = compound: CC1=C(C2=C(C=C1)C(=O)C3=CC=CC=C3N2CCCN)C
In short: as §1

Sequence of UniProt O00217 (O00217 whole entry, looked up): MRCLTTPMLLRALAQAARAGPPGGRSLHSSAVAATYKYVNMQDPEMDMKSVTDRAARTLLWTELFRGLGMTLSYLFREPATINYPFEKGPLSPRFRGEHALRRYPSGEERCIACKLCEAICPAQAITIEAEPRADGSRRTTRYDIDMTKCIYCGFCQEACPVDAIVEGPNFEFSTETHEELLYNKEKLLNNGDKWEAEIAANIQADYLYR
Sequence of UniProt Q9BV86 (Q9BV86 whole entry, looked up): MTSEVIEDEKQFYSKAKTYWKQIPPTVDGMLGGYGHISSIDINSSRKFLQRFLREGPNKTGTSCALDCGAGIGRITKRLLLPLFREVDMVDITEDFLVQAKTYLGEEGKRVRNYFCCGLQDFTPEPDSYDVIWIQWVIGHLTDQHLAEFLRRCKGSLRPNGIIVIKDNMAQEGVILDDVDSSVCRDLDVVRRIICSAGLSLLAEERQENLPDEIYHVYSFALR
Sequence of UniProt P49757 (P49757 whole entry, looked up): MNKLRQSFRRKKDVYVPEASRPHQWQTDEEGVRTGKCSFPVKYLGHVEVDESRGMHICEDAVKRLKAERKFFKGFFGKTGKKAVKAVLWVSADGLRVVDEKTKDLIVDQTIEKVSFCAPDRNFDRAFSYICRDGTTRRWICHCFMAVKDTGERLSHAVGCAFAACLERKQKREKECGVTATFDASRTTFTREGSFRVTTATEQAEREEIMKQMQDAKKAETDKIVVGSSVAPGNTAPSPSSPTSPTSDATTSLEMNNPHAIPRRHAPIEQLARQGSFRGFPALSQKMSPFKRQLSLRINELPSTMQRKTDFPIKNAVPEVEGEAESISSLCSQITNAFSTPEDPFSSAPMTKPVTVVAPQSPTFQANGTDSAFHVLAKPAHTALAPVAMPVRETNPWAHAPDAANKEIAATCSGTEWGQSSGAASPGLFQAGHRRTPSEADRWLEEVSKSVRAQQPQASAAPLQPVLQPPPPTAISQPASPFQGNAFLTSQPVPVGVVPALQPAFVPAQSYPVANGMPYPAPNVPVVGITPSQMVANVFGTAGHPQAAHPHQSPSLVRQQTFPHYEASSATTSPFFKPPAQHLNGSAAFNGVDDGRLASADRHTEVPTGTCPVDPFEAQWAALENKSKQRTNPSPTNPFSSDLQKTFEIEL
Sequence of UniProt O43847 (O43847 whole entry, looked up): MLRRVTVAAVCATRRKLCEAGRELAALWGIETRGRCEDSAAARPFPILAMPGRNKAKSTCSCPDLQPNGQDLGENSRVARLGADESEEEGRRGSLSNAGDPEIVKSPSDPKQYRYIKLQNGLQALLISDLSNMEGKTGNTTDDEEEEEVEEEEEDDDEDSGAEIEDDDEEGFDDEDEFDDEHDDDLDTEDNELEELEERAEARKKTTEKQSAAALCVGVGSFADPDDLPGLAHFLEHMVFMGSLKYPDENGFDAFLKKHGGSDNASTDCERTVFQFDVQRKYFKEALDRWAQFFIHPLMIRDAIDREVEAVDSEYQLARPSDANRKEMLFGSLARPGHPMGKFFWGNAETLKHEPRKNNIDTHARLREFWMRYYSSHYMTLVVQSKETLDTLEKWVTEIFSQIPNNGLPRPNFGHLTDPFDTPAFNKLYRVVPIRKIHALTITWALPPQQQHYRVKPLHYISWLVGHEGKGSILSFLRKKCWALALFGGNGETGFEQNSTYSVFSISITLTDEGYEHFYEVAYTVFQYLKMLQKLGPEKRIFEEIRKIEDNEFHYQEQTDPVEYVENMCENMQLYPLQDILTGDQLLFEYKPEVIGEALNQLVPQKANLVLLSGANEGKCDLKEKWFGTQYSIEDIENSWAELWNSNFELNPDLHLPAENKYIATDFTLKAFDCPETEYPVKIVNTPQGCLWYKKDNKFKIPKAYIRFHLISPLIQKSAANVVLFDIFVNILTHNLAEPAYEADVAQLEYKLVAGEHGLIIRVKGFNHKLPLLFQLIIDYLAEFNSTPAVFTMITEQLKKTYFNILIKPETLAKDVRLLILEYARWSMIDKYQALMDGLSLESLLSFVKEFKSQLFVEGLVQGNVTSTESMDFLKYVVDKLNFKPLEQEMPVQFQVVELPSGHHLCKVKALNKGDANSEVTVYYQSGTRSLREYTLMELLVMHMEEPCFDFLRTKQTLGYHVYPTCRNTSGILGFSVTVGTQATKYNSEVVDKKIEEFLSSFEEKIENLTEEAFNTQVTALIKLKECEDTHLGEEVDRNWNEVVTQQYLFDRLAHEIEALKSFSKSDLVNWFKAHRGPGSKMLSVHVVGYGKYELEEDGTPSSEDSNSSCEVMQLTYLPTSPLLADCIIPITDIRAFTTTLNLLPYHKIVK
Sequence of UniProt Q9BRP4 (Q9BRP4 whole entry, looked up): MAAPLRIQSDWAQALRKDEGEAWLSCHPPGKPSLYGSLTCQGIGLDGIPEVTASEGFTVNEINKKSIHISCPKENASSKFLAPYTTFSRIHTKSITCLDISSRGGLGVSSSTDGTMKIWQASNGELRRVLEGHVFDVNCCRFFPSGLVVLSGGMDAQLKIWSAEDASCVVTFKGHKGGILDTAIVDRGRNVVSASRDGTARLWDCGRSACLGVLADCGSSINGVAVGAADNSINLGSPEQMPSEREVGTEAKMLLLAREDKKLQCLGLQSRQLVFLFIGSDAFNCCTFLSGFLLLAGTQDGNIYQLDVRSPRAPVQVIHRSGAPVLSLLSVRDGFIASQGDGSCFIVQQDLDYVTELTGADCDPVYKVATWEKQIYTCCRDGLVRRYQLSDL

How did the log2 fold change (IRAK-1-4 Inhibitor I) turn out when NUMB (UniProt P49757) was run?
The log2 fold change was 0.008.

And the log2 fold change (ibrutinib)?
Its log2 fold change is -0.05.

And the log2 fold change [1]?
The log2 fold change was -0.318 (active).

What about the log2 fold change (ralimetinib) of the same target?
Its log2 fold change is 0.049.

And the log2 fold change [2]?
The log2 fold change was -0.062.

What about the log2 fold change [3] of the same target?
Its log2 fold change is -0.086.

And the log2 fold change [4]?
Its log2 fold change is 0.053.

And the log2 fold change (pinometostat)?
Its log2 fold change is 0.061.

And the log2 fold change [5]?
The log2 fold change was 0.047.

And the log2 fold change [6]?
The log2 fold change was 0.079.

What does the source list for NRDC isoform 2 (UniProt O43847)?
log2 fold change (IRAK-1-4 Inhibitor I): 0.003; log2 fold change (ibrutinib): -0.033; log2 fold change [1]: -0.026; log2 fold change (ralimetinib): 0.011; log2 fold change [2]: -0.04; log2 fold change [3]: 0.053; log2 fold change [4]: 0.029; log2 fold change (pinometostat): 0.015; log2 fold change [5]: 0; log2 fold change [6]: 0.037

How did the log2 fold change (IRAK-1-4 Inhibitor I) turn out when NDUFS8 (UniProt O00217) was run?
The log2 fold change was 0.087.

What about the log2 fold change (ibrutinib) of the same target?
The log2 fold change was 0.034.

What about the log2 fold change [1] of the same target?
The log2 fold change was -0.02.

What about the log2 fold change (ralimetinib) of the same target?
Its log2 fold change is -0.083.

What about the log2 fold change [2] of the same target?
Its log2 fold change is -0.099.

And the log2 fold change [3]?
The log2 fold change was -0.145.

And the log2 fold change [4]?
The log2 fold change was 0.017.

And the log2 fold change (pinometostat)?
The log2 fold change was 0.005.

What about the log2 fold change [5] of the same target?
Its log2 fold change is 0.034.

What about the log2 fold change [6] of the same target?
Its log2 fold change is 0.075.

Which results are given for PAAF1 (UniProt Q9BRP4)?
log2 fold change (IRAK-1-4 Inhibitor I): 0.037; log2 fold change (ibrutinib): -0.003; log2 fold change [1]: -0.029; log2 fold change (ralimetinib): 0.001; log2 fold change [2]: 0.007; log2 fold change [3]: 0.037; log2 fold change [4]: -0.28 (active); log2 fold change (pinometostat): -0.026; log2 fold change [5]: 0.008; log2 fold change [6]: 0.027

For NTMT1 (UniProt Q9BV86), which log2 fold change (IRAK-1-4 Inhibitor I) is on record?
The log2 fold change was 0.

And the log2 fold change (ibrutinib)?
The log2 fold change was 0.011.

What about the log2 fold change [1] of the same target?
Its log2 fold change is -0.046.

What about the log2 fold change (ralimetinib) of the same target?
The log2 fold change was -0.02.

What about the log2 fold change [2] of the same target?
Its log2 fold change is -0.053.

And the log2 fold change [3]?
Its log2 fold change is 0.095.

What about the log2 fold change [4] of the same target?
The log2 fold change was -0.052.

And the log2 fold change (pinometostat)?
Its log2 fold change is -0.029.

What about the log2 fold change [5] of the same target?
The log2 fold change was -0.082.

What about the log2 fold change [6] of the same target?
Its log2 fold change is 0.157.

For NA, A0A0B4J2A0, which log2 fold change (IRAK-1-4 Inhibitor I) is on record?
The log2 fold change was 0.014.

What about the log2 fold change (ibrutinib) of the same target?
The log2 fold change was -0.015.

And the log2 fold change [1]?
The log2 fold change was -0.072.

What about the log2 fold change (ralimetinib) of the same target?
The log2 fold change was -0.023.

And the log2 fold change [2]?
The log2 fold change was -0.105.

What about the log2 fold change [3] of the same target?
Its log2 fold change is 0.044.

And the log2 fold change [4]?
Its log2 fold change is 0.031.

And the log2 fold change (pinometostat)?
The log2 fold change was 0.018.

What about the log2 fold change [5] of the same target?
Its log2 fold change is 0.051.

And the log2 fold change [6]?
Its log2 fold change is 0.107.
